{"source": "paper PMC7862700", "about": "“An all-to-all approach to the identification of sequence-specific readers for epigenetic DNA modifications on cytosine”", "assay_in_all_cases": "DAPPL (digital affinity profiling via proximity ligation, sequencing); 10 mM Tris-HCl pH 7.5, 50 mM NaCl, 1 mM DTT, 4% glycerol, room temperature, 30 min; GST-TFs on glutathione beads, 16-mer random dsDNA library, 0.1% formaldehyde crosslink after washing; high values mean tight binding", "details_in_all_cases": "protein: recombinant; tags: N-terminal GST; dsDNA, one strand shown", "key": {"FLI1": {"biological_target": "T1, FLI1 (Homo sapiens, UniProt Q01543 1-452)", "T1 sequence": "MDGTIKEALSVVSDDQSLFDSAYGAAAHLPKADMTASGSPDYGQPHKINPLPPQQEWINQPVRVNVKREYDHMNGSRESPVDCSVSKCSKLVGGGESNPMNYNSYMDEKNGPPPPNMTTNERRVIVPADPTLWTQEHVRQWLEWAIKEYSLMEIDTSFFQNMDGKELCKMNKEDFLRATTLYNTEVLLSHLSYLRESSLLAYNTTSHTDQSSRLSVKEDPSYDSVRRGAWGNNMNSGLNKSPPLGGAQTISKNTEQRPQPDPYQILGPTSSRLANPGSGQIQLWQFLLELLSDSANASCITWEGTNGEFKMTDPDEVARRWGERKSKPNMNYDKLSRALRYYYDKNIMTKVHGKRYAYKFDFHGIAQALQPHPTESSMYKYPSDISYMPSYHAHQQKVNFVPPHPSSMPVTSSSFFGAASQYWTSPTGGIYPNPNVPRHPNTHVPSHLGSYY", "summary_of_the_method": "(§1)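 Yeast served to express human transcription factors as GST fusions, which were then captured on glutathione beads and labelled with DNA barcodes. Pooled with a tag-only sample, they were incubated with 200 nmole of a 16-mer random double-stranded DNA library for 30 min at room temperature in Tris/NaCl/DTT/glycerol buffer, washed, crosslinked with 0.1% formaldehyde, ligated by proximity, amplified by PCR and sequenced. Dividing each hexamer's read frequency for a factor by its frequency for the tag-only sample gives the binding signal.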"}, "ELK1": {"biological_target": "T2, ELK1 (Homo sapiens, UniProt P19419 1-428)", "T2 sequence": "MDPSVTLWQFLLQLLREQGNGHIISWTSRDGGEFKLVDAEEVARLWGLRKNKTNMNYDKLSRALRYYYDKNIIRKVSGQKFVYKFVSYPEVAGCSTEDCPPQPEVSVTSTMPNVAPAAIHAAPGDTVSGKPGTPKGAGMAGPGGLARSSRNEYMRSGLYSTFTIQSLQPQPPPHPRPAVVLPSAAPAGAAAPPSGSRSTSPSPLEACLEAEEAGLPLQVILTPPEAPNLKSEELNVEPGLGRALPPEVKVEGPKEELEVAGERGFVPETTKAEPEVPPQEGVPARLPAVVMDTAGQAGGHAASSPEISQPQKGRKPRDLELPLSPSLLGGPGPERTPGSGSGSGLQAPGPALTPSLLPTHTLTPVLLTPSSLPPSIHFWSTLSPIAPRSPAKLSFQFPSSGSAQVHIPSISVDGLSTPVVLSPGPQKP", "summary_of_the_method": "as §1"}, "GABPA": {"biological_target": "T3, GABPA (Homo sapiens, UniProt Q06546 1-454)", "T3 sequence": "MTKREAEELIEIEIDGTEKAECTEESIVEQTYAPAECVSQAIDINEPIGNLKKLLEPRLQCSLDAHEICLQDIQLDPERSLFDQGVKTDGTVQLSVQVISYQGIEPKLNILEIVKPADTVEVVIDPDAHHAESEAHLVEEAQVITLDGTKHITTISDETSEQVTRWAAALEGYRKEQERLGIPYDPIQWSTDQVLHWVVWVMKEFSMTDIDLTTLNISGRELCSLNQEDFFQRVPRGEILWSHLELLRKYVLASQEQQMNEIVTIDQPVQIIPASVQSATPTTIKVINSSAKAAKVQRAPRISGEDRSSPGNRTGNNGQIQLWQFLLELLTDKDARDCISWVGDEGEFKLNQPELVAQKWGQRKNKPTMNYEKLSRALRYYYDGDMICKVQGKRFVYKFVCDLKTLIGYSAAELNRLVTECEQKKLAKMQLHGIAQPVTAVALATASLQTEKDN", "summary_of_the_method": "as §1"}, "ERG": {"biological_target": "T4, ERG (Homo sapiens, UniProt P11308 1-479)", "T4 sequence": "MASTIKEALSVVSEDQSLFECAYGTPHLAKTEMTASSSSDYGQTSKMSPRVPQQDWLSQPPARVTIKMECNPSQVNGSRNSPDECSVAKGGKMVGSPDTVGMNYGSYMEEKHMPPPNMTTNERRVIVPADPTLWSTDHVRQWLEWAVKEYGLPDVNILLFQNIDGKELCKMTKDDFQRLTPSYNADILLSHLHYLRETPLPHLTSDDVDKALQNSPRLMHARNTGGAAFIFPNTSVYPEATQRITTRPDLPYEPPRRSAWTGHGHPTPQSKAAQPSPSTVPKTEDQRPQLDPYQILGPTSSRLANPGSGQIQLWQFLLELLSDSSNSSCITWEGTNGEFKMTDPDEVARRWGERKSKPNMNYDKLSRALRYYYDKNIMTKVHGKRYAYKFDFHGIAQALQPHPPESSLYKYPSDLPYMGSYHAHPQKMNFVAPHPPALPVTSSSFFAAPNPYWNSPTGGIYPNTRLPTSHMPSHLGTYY", "summary_of_the_method": "as §1"}, "ELF1": {"biological_target": "ELF1 (Homo sapiens, UniProt P32519 1-619)", "sequence (P32519 whole entry)": "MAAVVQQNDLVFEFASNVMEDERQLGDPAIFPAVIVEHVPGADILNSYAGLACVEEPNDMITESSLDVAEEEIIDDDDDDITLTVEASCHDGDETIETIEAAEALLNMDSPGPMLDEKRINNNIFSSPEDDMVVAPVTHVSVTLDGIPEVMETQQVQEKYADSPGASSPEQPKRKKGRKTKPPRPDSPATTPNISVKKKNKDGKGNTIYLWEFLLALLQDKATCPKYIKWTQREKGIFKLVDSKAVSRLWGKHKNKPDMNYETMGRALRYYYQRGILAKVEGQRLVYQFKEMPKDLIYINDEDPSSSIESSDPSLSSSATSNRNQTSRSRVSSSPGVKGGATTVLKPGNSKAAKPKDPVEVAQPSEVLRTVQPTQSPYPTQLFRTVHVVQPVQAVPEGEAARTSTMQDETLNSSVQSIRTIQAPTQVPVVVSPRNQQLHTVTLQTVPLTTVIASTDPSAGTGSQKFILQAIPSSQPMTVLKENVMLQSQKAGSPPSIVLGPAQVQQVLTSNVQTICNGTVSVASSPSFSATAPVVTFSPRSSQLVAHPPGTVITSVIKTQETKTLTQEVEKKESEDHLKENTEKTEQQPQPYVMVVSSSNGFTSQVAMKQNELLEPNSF", "summary_of_the_method": "as §1"}, "EHF": {"biological_target": "T5, EHF (Homo sapiens, UniProt Q9NZC4 1-300)", "T5 sequence": "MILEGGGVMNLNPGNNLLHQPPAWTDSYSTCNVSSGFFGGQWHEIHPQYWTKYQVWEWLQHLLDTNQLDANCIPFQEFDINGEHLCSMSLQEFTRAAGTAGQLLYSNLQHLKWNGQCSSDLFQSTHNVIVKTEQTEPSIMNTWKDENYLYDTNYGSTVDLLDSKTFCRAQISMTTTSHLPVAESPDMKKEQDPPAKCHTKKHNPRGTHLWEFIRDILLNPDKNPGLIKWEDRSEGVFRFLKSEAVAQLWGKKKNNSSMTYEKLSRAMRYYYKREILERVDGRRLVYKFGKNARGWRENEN", "summary_of_the_method": "as §1"}, "SPIB": {"biological_target": "SPIB (Homo sapiens, UniProt Q01892 1-262)", "sequence (Q01892 whole entry)": "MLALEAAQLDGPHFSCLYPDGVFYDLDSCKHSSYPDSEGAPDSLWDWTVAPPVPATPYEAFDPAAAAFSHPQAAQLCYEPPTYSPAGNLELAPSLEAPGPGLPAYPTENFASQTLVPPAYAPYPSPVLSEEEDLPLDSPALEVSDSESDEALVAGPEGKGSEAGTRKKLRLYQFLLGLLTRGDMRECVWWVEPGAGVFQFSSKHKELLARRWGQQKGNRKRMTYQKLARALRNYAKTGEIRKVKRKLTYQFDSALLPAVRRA", "summary_of_the_method": "as §1"}, "ELK3": {"biological_target": "T6, ELK3 (Homo sapiens, UniProt P41970 1-407)", "T6 sequence": "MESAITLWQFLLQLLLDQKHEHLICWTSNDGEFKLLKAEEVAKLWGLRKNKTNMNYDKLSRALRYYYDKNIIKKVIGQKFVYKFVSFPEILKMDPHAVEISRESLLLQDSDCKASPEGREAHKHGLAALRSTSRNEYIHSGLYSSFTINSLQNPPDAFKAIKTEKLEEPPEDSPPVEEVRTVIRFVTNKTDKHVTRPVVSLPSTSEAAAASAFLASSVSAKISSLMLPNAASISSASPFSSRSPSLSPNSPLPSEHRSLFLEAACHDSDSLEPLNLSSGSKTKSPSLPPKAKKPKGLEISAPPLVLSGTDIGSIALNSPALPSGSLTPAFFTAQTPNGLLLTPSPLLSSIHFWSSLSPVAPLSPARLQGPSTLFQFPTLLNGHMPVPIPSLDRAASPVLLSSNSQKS", "summary_of_the_method": "as §1"}, "SPIC": {"biological_target": "T7, SPIC (Homo sapiens, UniProt Q8N5J4 1-248)", "T7 sequence": "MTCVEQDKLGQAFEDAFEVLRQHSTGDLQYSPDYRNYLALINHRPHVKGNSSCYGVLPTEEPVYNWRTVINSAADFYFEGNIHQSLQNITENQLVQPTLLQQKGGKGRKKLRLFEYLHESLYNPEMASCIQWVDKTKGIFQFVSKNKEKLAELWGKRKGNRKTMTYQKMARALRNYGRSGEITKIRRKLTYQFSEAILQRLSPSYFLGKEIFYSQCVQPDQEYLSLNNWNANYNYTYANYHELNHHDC", "summary_of_the_method": "as §1"}, "ELF4": {"biological_target": "ELF4 (Homo sapiens, UniProt Q99607 1-663)", "sequence (Q99607 whole entry)": "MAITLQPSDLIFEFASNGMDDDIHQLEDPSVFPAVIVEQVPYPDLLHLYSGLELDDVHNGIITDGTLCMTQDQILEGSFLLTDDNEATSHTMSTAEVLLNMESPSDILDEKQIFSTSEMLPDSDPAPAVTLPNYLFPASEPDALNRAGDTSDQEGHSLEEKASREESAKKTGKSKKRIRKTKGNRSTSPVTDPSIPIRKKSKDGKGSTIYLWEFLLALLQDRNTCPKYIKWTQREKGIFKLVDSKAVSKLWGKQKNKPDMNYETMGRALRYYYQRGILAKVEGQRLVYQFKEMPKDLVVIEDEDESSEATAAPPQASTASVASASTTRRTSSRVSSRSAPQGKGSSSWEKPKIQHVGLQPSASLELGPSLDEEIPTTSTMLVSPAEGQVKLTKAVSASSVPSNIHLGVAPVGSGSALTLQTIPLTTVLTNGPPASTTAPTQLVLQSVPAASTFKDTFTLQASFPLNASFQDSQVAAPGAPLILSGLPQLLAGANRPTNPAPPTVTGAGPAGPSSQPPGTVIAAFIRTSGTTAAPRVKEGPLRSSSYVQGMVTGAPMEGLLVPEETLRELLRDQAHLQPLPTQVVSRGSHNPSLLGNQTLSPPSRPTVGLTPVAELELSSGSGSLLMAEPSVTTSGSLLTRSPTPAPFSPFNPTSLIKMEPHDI", "summary_of_the_method": "as §1"}}, "data": [{"sequence": "GCTGGT", "values": [{"measurement": "binding signal", "setting": "FLI1", "value": "1.29 fold enrichment (6-mer frequency, TF over GST control)"}, {"measurement": "binding signal", "setting": "ELK1", "value": "1.23 fold enrichment (6-mer frequency, TF over GST control)"}, {"measurement": "binding signal", "setting": "GABPA", "value": "1.15 fold enrichment (6-mer frequency, TF over GST control)"}, {"measurement": "binding signal", "setting": "ERG", "value": "1.28 fold enrichment (6-mer frequency, TF over GST control)"}, {"measurement": "binding signal", "setting": "ELF1", "value": "1.04 fold enrichment (6-mer frequency, TF over GST control)"}, {"measurement": "binding signal", "setting": "EHF", "value": "1.2 fold enrichment (6-mer frequency, TF over GST control)"}, {"measurement": "binding signal", "setting": "SPIB", "value": "1.18 fold enrichment (6-mer frequency, TF over GST control)"}, {"measurement": "binding signal", "setting": "ELK3", "value": "1.19 fold enrichment (6-mer frequency, TF over GST control)"}, {"measurement": "binding signal", "setting": "SPIC", "value": "1.08 fold enrichment (6-mer frequency, TF over GST control)"}, {"measurement": "binding signal", "setting": "ELF4", "value": "1.11 fold enrichment (6-mer frequency, TF over GST control)"}]}]}
